# Results reported in PubChem BioAssay.
# Active and inactive are the calls of the source.
# Experiments:
# [1] = optical density shifts of acrAB sulA E. coli – strain DRC41, OD650, 48 h, E. coli filamentation inducer project, primary screen (AID 1152); conditions: higher = more signal, called active from +8 up or from −8 down;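 also: E. coli MC1000 strain DRC41 lacking acrAB efflux pump and sulA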
# [2] = probe aLefty1 binding on compound microarray – biochemical, small-molecule microarray, 635/667 nm fluorescence, primary screen (AID 1153); conditions: higher = more signal;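 also: score merges spot fluorescence with signal-to-noise ratio from the scanned slide images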
# [3] = plasmodial surface anion channel blockers, osmotic lysis – cell-based, P. falciparum Indochina, OD700, 1 h, primary screen (AID 1154); conditions: P. falciparum Indochina infected RBC osmotic lysis, higher = more signal, called active from +8 up or from −8 down
# [4] = plasmodial surface anion channel blockers, osmotic lysis – cell-based, P. falciparum Indochina, OD700, 2 h, primary screen (AID 1155);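 also: lysis reports solute entry through the parasite surface anion channel PSAC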; conditions: P. falciparum Indochina infected erythrocytes, higher = more signal, called active from +8 up or from −8 down
# [5] = changes in parasitized red cell lysis, either direction – P. falciparum Indochina, OD700, 3 h, PSAC antagonist project, primary screen (AID 1156); conditions: P. falciparum-infected erythrocytes, osmotic lysis, higher = more signal, called active from +8 up or from −8 down
# [6] = plasmodial surface anion channel blockers, osmotic lysis – cell-based, P. falciparum Indochina, OD700, 18 h, primary screen (AID 1157); conditions: P. falciparum Indochina infected erythrocytes, osmotic lysis OD700, 18 h; higher = more signal, called active from +8 up or from −8 down
# [7] = S6 kinase pathway phospho-S6 level changes – cell-based, A549, cytoblot, luminescence, serum-stimulated, primary screen (AID 1158); conditions: 5 h, higher = more signal;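 also: serum-stimulated A549 lung adenocarcinoma cells; signal is phosphorylated S6 detected by cytoblot immunostaining with HRP secondary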
# [8] = target: NADPH oxidase 2 (Homo sapiens) (UniProt P04839); experiment: compounds shifting NOX2 Amplex Red fluorescence – cell-based, HEK293-NOX2, PMA-stimulated, NOX inhibitor project, primary screen (AID 1159); conditions: 45 min, higher = more signal, called active from +8 up or from −8 down; also: test concentration not given here
# [9] = target: NADPH oxidase 4 (Homo sapiens) (UniProt Q9NPH5); experiment: compounds shifting NOX4 Amplex Red fluorescence – cell-based, HEK293-NOX4, tetracycline-induced, NOX inhibitor project, primary screen (AID 1160); conditions: HEK293-NOX4, Amplex Red H2O2 fluorescence, 45 min; higher = more signal, called active from +8 up or from −8 down
# [10] = target: NADPH oxidase 5 (Homo sapiens) (UniProt Q96PH1); experiment: compounds shifting NOX5 Amplex Red fluorescence – cell-based, HEK293-NOX5, NOX inhibitor project, primary screen (AID 1161); conditions: HEK293-NOX5, ionomycin, 45 min, higher = more signal
# [11] = compound effects on lung adenocarcinoma cell viability – A549, calcein-AM fluorescence, 48 h, basal, profiling panel (AID 1162); conditions: higher = more signal; also: test concentration not given here
# [12] = compound effects on differentiated 3T3-L1 adipocyte viability – cell-based, 3T3-L1 adipocytes, calcein-AM fluorescence, 48 h, basal, profiling panel (AID 1163); conditions: 3T3-L1 adipocytes viability, higher = more signal; also: test concentration not given here
# [13] = compound effects on hepatocellular carcinoma cell viability – HepG2, calcein-AM fluorescence, 48 h, basal, profiling panel (AID 1164); conditions: higher = more signal; also: test concentration not given here
# [14] = compound effects on multiple myeloma cell viability – MM1S, calcein-AM fluorescence, 48 h, basal, profiling panel (AID 1165); conditions: higher = more signal; also: test concentration not given here
# [15] = calcein-AM signal in unstimulated myeloma cells – cell-based, calcein-AM fluorescence, 48 h, PK04 Diversity Set, profiling panel (AID 1166); conditions: RPMI8226 myeloma viability, higher = more signal;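 also: cells grown under basal conditions without added stimulus; test concentration not given here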
# [16] = JC-1 mitochondrial signal, unstimulated HepG2 cells – cell-based, JC-1 fluorescence, 24 h, 100 nL compound, profiling panel (AID 1167); conditions: HepG2 mitochondrial potential, higher = more signal; also: test concentration not given here
# [17] = JC-1 mitochondrial signal, unstimulated adipocytes – cell-based, JC-1 fluorescence, 3T3-L1 adipocytes, 24 h, 100 nL compound, profiling panel (AID 1168); conditions: JC-1 mitochondrial fluorescence, higher = more signal, called active from +8 up or from −8 down; also: test concentration not given here
# [18] = JC-1 mitochondrial signal, unstimulated myeloma cells – cell-based, JC-1 fluorescence, RPMI8226, 24 h, 100 nL compound, profiling panel (AID 1169); conditions: JC-1 mitochondrial potential fluorescence, higher = more signal; also: test concentration not given here
# [19] = JC-1 mitochondrial signal, unstimulated MM1S myeloma – cell-based, JC-1 fluorescence, 24 h, 100 nL compound, profiling panel (AID 1170); conditions: MM1S mitochondrial potential, higher = more signal; also: test concentration not given here
# [20] = resazurin metabolic signal in A549 cells – cell-based, resazurin fluorescence, 24 h, PK04 Diversity Set, profiling panel (AID 1171); conditions: A549 viability, higher = more signal, called active from +8 up or from −8 down; also: test concentration not given here
# NADPH oxidase 5 (Homo sapiens), sequence (Q96PH1 whole entry, looked up): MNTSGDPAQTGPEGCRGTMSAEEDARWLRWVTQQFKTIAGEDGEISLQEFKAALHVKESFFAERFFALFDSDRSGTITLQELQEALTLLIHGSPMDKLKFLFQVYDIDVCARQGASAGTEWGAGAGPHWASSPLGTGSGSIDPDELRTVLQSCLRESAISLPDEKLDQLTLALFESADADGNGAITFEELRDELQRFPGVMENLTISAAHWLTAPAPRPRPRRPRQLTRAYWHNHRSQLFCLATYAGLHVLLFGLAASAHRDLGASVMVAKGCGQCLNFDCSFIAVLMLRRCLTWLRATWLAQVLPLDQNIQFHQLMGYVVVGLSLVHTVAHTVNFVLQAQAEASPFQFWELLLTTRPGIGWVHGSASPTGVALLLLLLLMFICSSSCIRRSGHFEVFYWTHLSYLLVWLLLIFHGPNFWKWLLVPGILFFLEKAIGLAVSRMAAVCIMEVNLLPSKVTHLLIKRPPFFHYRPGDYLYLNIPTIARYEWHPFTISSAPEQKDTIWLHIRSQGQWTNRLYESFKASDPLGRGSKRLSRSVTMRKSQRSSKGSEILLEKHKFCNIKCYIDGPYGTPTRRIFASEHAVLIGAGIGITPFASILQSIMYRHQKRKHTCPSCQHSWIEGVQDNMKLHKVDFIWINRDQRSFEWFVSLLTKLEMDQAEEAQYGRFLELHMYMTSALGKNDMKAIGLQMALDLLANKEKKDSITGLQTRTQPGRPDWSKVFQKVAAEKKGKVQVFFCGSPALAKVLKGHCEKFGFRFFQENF
# NADPH oxidase 4 (Homo sapiens), sequence (Q9NPH5 whole entry, looked up): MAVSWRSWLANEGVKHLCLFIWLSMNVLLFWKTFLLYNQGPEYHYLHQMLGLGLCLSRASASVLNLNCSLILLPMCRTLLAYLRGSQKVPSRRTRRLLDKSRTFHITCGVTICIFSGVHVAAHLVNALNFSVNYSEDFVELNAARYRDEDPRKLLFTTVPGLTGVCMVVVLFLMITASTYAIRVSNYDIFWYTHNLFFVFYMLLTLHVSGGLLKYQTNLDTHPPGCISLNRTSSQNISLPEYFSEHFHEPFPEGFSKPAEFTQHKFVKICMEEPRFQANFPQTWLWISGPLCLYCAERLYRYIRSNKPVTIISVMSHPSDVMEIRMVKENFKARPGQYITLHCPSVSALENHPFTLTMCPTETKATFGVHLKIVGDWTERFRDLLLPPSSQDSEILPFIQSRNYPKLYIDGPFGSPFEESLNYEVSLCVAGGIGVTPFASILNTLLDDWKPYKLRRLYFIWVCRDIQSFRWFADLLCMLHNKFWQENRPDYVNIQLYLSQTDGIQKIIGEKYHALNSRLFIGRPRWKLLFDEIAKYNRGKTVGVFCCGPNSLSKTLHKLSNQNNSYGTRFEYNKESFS
# NADPH oxidase 2 (Homo sapiens), sequence (P04839 whole entry, looked up): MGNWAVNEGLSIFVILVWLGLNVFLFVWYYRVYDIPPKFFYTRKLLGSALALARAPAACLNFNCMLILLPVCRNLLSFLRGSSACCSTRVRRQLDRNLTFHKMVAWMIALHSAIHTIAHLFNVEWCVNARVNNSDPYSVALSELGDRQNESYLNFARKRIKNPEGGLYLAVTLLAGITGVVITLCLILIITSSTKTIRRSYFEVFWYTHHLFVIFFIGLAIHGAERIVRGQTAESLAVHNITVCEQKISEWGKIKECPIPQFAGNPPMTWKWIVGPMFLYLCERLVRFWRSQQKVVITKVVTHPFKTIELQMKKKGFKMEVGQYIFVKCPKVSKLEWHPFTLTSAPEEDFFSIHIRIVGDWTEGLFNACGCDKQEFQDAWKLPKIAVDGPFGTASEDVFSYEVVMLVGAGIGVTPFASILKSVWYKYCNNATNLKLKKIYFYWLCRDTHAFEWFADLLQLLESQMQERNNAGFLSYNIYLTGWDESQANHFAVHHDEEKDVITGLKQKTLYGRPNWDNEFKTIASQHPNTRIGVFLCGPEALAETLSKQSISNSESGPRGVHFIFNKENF
SMILES,z-score [1],composite z-score [2],z-score [3],z-score [4],z-score [5],z-score [6],z-score [7],z-score [8],z-score [9],z-score [10],z-score [11],z-score [12],z-score [13],z-score [14],z-score [15],z-score [16],z-score [17],z-score [18],z-score [19],z-score [20]
CN(C)CCCC[C@@H]1NC(=O)[C@H]2C[C@@H](C(=O)O)[C@@H](c3cccc(OCCO)c3)N2C1=O,0.0804 (inactive),0.393,7.58 (inactive),0.945 (inactive),-5.21 (inactive),0.424 (inactive),0.479,-2.73 (inactive),-3.04 (inactive),-1.4,-0.17,0.174,0.41,-3.21,0.584,0.773,-0.829 (inactive),-0.786,-0.713,0.618 (inactive)
C=CCN1C(=O)[C@]2(O[C@H](CCO)[C@@H]([Si](C)(C)c3ccc(OC)cc3)[C@@H]2C)c2ccccc21,-1.95 (inactive),-0.33,11.9 (active),2.43 (inactive),-2.63 (inactive),1.19 (inactive),-0.613,-0.536 (inactive),-0.0158 (inactive),-1.23,-3.94,-0.448,-4.62,-2.7,-4.37,-3.42,-0.0442 (inactive),-1.18,-2.21,-1.83 (inactive)
O=C1C2C=CC(C(O)c3cccs3)N(Nc3ccccc3)C2C(=O)N1c1ccccc1 (stereo not given),-0.597 (inactive),0.328,2.55 (inactive),0.52 (inactive),0.916 (inactive),-0.423 (inactive),2.34,-2.63 (inactive),-3.57 (inactive),-3.35,-0.125,0.715,-0.379,0.473,0.502,-1.72,0.673 (inactive),-0.18,-0.542,-0.919 (inactive)
CO[C@H]1O[C@H](CO)[C@@H](OC(=O)Nc2ccc(C(F)(F)F)cc2)[C@H](OC(=O)Nc2ccccc2-c2ccccc2)[C@@H]1OC(=O)Nc1ccccc1-c1ccccc1,0.0065 (inactive),0.534,4.11 (inactive),1.04 (inactive),0.14 (inactive),0.817 (inactive),0.672,-0.803 (inactive),-0.549 (inactive),-1.23,-1.34,-0.029,-0.745,-0.413,-0.909,-0.58,0.688 (inactive),-0.172,-0.35,-1.35 (inactive)
[N-]=[N+]=NCc1ccccc1C[C@]1(C(=O)O)COC(c2ccc(OCCCO)cc2)=N1,0.0626 (inactive),0.118,5.11 (inactive),0.179 (inactive),1.56 (inactive),-0.315 (inactive),0.49,0.0988 (inactive),1.27 (inactive),0.641,0.608,-0.379,0.383,-0.175,0.345,-0.578,-0.634 (inactive),-0.285,-0.261,0.0946 (inactive)
C=CCC(OC(C)=O)[C@@H]1[C@@H](N(Cc2cc3ccccc3o2)C(=O)Cc2ccc(OC)cc2)c2cc(OCCCO)ccc2N1C(=O)Cc1ccc2ccccc2c1 (stereo not given in full),-0.476 (inactive),0.152,2.63 (inactive),-0.005 (inactive),1.35 (inactive),0.308 (inactive),0.638,-0.282 (inactive),-0.427 (inactive),1.21,0.583,0.592,-0.118,0.0786,-0.929,2.27,-0.315 (inactive),0.00245,-0.692,-1.16 (inactive)
COc1ccc([Si](C)(C)[C@@H]2[C@@H](CCO)O[C@]3(C(=O)N(Cc4ccccc4)c4ccc(N5C(=O)c6ccccc6Oc6ccccc65)cc43)[C@H]2C)cc1,1.02 (inactive),0.0962,2.11 (inactive),1.37 (inactive),0.0898 (inactive),0.718 (inactive),0.656,0.212 (inactive),1.64 (inactive),2.23,-1.47,-0.0095,-1.96,-1.77,-2.66,-0.871,-0.735 (inactive),-0.848,-1.36,-1.07 (inactive)
CCC[C@@H]1C=C(C(=O)OCC)[C@H](c2ccccc2)N1S(=O)(=O)c1ccc(C)cc1,-0.843 (inactive),0.316,-0.0086 (inactive),0.979 (inactive),-0.628 (inactive),0.0962 (inactive),-0.788,-0.671 (inactive),-0.646 (inactive),-0.135,-1.78,-0.937,-2.37,-1.19,-2.96,3.86,0.437 (inactive),-0.756,-0.65,1.8 (inactive)
COC(=O)[C@@]1(Cc2ccccc2)[C@@H]2[C@@H](CC(=O)[C@H]2CC(=O)C(=O)N(C)C)CN1C(=O)c1ccccc1,-0.655 (inactive),0.0811,2.19 (inactive),0.543 (inactive),0.0132 (inactive),0.738 (inactive),-0.268,0.984 (inactive),0.766 (inactive),-0.461,0.258,-0.103,0.0925,-0.822,0.397,1.23,-0.239 (inactive),0.209,-1.31,-0.658 (inactive)
CN1C(=O)C2C(C1=O)C1C=C(c3ccc(CO)cc3)C2C(c2cccs2)N1C (stereo not given),0.894 (inactive),0.186,3.57 (inactive),1.29 (inactive),1.43 (inactive),0.699 (inactive),-0.105,0.158 (inactive),-1.96 (inactive),-0.45,-0.0148,0.338,0.186,-0.88,-0.996,0.398,-0.42 (inactive),-0.492,0.172,-0.173 (inactive)
COC(=O)[C@@]1(Cc2ccc(OC)cc2)[C@@H]2[C@@H](CC(=O)[C@H]2CC(=O)C(=O)N2CCCC2)CN1C(=O)c1ccccc1,-1.17 (inactive),2.14,4.55 (inactive),0.989 (inactive),1.07 (inactive),0.986 (inactive),0.0676,-0.204 (inactive),0.65 (inactive),0.26,-0.515,0.745,0.681,-2.61,-2.94,0.74,-1.62 (inactive),-1.01,-0.787,-0.189 (inactive)
COCCCNC(=O)[C@@H]1c2ccccc2C(=O)N(Cc2cc(C(F)(F)F)cc(C(F)(F)F)c2)[C@H]1c1ccc(CO)cc1,0.144 (inactive),1.24,1.58 (inactive),-0.0915 (inactive),0.532 (inactive),0.254 (inactive),-0.348,0.175 (inactive),0.414 (inactive),1.54,0.301,-0.458,0.519,0.514,-1.74,0.983,0.385 (inactive),-0.992,0.636,-0.266 (inactive)
[N-]=[N+]=NCc1ccccc1C[C@]1(C(=O)N2CCCCC2)N=C(c2ccc(OCCCO)cc2)O[C@H]1c1ccccc1,0.74 (inactive),0.118,20.4 (active),5.49 (inactive),3.48 (inactive),2.04 (inactive),1.38,-1.16 (inactive),-0.0602 (inactive),-0.924,-0.888,0.252,-0.923,-2.59,-4.27,0.117,0.845 (inactive),-1.14,-2.38,-0.136 (inactive)
Cc1ccc(S(=O)(=O)N2[C@@H](c3ccccc3)C(C(=O)O)=CC[C@H]2c2ccc(C#N)cc2)cc1,-1.22 (inactive),0.114,4.02 (inactive),1.42 (inactive),1.6 (inactive),0.559 (inactive),-0.316,-0.229 (inactive),-1.62 (inactive),-1.54,-0.283,-0.287,-0.187,-0.44,-0.471,-0.556,-0.633 (inactive),-0.748,0.226,-0.748 (inactive)
CC(C)C[C@@H]1NC(=O)[C@@H]2C[C@H](C(=O)NCCCC[N+](C)(C)C)[C@H](c3ccc(O)cc3)N2C1=O,-0.04 (inactive),-0.0145,1.32 (inactive),0.281 (inactive),-0.0501 (inactive),0.449 (inactive),0.145,-2.33 (inactive),-1.4 (inactive),-2.19,0.127,-0.302,-0.698,-0.104,-0.427,-0.65,-0.341 (inactive),0.496,-0.548,-1.18 (inactive)
COCCOC(=O)N1C(=O)[C@@]2(c3cc(C#CC4=CCCCC4)ccc31)[C@H](C(=O)N1CCc3cc(OC)c(OC)cc3C1)[C@H]1C(=O)O[C@H](c3ccccc3)[C@H](c3ccccc3)N1[C@@H]2c1ccc(O)cc1,0.448 (inactive),0.679,0.996 (inactive),0.755 (inactive),0.067 (inactive),0.827 (inactive),0.228,1.58 (inactive),-0.0332 (inactive),1.18,0.59,0.479,0.334,-1.16,-0.583,-0.427,0.508 (inactive),-0.388,0.403,0.481 (inactive)
[N-]=[N+]=NCc1ccccc1C[C@]1(C(=O)NCc2ccccc2)N=C(c2ccc(OCCCO)cc2)O[C@H]1c1ccccc1CN=[N+]=[N-],1.76 (inactive),1.09,18.7 (active),5.01 (inactive),2.53 (inactive),0.936 (inactive),2.34,-1.09 (inactive),0.145 (inactive),0.094,-1.42,2.15,-0.955,-1.23,-1.69,0.247,-0.158 (inactive),-0.899,-0.214,-1.09 (inactive)
